Reference: PubChem BioAssay AID651814 (National Center for Advancing Translational Sciences (NCATS), 2012)
Screen size: about 2,100 compounds; about 590 (28%) were called active. Inconclusive results (about 42%) are left out. Calls come from the whole dose curve; as a rule, active = well fitted inhibition curve with a large enough effect; inconclusive = small, poorly fitted or top-dose-only effect; inactive = flat fitted curve, though single readings scatter. The list shows a part of the results.

target: DNA dC->dU-editing enzyme APOBEC-3F (Homo sapiens) (UniProt Q8IUX4); assay: qHTS for inhibitors of Vif-A3F interactions: Cherry picks; conditions: HeLa A3F-eYFP + Vif (tagged APOBEC3F with the HIV-1 protein that degrades it), eYFP fluorescence, 24 h; note: nearly all actives have a fitted effect of over 70% in size;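 for max response: % of control where 0% means no effect; active compounds raise eYFP fluorescence by blocking Vif-driven A3F loss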
Sequence (Q8IUX4 whole entry, looked up): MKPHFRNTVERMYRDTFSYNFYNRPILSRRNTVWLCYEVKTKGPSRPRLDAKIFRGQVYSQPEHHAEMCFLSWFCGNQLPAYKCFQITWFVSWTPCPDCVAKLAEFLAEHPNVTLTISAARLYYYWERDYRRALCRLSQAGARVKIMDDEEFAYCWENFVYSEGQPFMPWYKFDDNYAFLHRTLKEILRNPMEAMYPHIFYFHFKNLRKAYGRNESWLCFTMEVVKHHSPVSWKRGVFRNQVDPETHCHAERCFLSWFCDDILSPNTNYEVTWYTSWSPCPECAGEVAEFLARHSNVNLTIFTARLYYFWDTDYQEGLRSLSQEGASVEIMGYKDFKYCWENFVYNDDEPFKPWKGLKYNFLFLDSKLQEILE
Method in brief: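 Read-out: yellow fluorescence (ex 488 nm, em 500-530 nm) by laser-scanning cytometer after 24 h compound exposure, several concentrations, at 37 deg C. Cells: HeLa line stably co-expressing Vif and C-terminally eYFP-tagged A3F; MG132 served as positive control.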
Potency is the fitted concentration of half-maximal effect.

**Q.** How did the max response turn out when Cn1c(=O)c2c(nc(NC3CCCC3)n2C)n(C)c1=O was run?
**A.** -0.225% (inactive)

**Q.** For O=S(=O)(Nc1cc(Sc2ncn[nH]2)c(O)c2ccccc12)c1ccccc1, which max response is on record?
**A.** -29.8% (inactive)

**Q.** Cc1cc(N2CCN(c3ccc([N+](=O)[O-])c4cccnc34)CC2)c2ccccc2n1 was tested. Which Potency did it give?
**A.** 10.3 µM (active)

**Q.** O=C(N/N=C\C=C\c1ccc([N+](=O)[O-])o1)c1cccs1 was tested. Which Potency did it give?
**A.** 12.5 µM (active)

**Q.** Cc1ccc(C)c(N2CCN(C(=O)c3cccn4c(=O)c5sccc5nc34)CC2)c1 was tested. Which max response did it give?
**A.** -29.7% (inactive)

**Q.** CCN(CC)c1ccc2c(c1)OC(N)=C(C#N)C2c1cccnc1 (stereo not given) was tested. Which Potency did it give?
**A.** 17.7 µM (active)

**Q.** For Cc1ccc(-c2csc(NC3OC(=O)c4ccccc43)n2)cc1 (stereo not given), which Potency is on record?
**A.** 14 µM (active)

**Q.** With Nc1c(C(=O)c2ccc(Cl)cc2)sc2nc3c(cc12)CCC3 as the molecule, how does the Potency read?
**A.** 23.1 µM (active)

**Q.** CCn1cc(/C=C/c2cc[n+](C)cc2)c2ccccc21 was tested. Which Potency did it give?
**A.** 0.79 µM (active)

**Q.** For Cc1cc([N+](=O)[O-])ccc1-c1ccc(/C=N/NC(=O)c2ccc(Br)o2)o1, which Potency is on record?
**A.** 18.4 µM (active)

**Q.** For CC(=O)Nc1ccc(S(=O)(=O)Nc2nc3ccccc3nc2Nc2ccc3ccccc3c2)cc1, which max response is on record?
**A.** 0.168% (inactive)

**Q.** O=C(NC(=S)N1CCc2ccccc21)c1ccco1 was tested. Which max response did it give?
**A.** -0.232% (inactive)

**Q.** How did the max response turn out when CCCn1c(C2CCCN2c2nc(-c3cccc(Br)c3)cs2)nc2ccccc21 (stereo not given) was run?
**A.** 2.76% (inactive)

**Q.** Which max response does the source give for N#CC(C(=O)NCc1ccccc1)c1nc2ccccc2nc1N1CCCC1 (stereo not given) here?
**A.** -25.3% (inactive)

**Q.** Which max response does the source give for O=C(CSc1nc(-c2ccco2)cc(C(F)(F)F)n1)Nc1cccnc1 here?
**A.** -24.4% (inactive)

**Q.** For CC[n+]1ccc(/C=C/c2c[nH]c3ccccc23)cc1, which Potency is on record?
**A.** 9.2 µM (active)

**Q.** How did the Potency turn out when COc1ccc2nc(C)cc(SCC(=O)N/N=C/c3cccc4ccccc34)c2c1 was run?
**A.** 11.2 µM (active)

**Q.** CC(C)C1C(=O)N(Cc2cn(CCC3OCCCO3)nn2)CCS(=O)(=O)N1Cc1ccc(-c2cccc(CO)c2)cc1 (stereo not given) was tested. Which max response did it give?
**A.** -10.5% (inactive)

**Q.** For CN(C)c1ccc(/C=C/c2ccnc3ccc(N)cc23)cc1, which Potency is on record?
**A.** 20.6 µM (active)

**Q.** How did the max response turn out when O=C(/C=C/c1cccs1)NCc1ccc2c(c1)OCO2 was run?
**A.** 1.53% (inactive)

**Q.** With CCCN1C(=O)C(Cc2nc3ccccc3c(=O)n2CC)c2cc(Br)ccc21 (stereo not given) as the molecule, how does the max response read?
**A.** -0.982% (inactive)

**Q.** For NC(=S)N/N=C\c1ccc(-c2cccc(Cl)c2Cl)o1, which max response is on record?
**A.** -18.7% (inactive)

**Q.** Which Potency does the source give for CC[n+]1c(/C=C/Nc2ccccc2)oc2ccccc21 here?
**A.** 7.31 µM (active)

**Q.** Which Potency does the source give for CCN(CC)c1ccc2cc(-c3nnc(-c4ccccc4)o3)c(=O)oc2c1 here?
**A.** 0.0994 µM (active)

**Q.** For COc1ccc2nc(NC(=S)NC(=O)c3ccco3)sc2c1, which max response is on record?
**A.** -0.262% (inactive)

**Q.** How did the max response turn out when CCCCn1c(N)c(N(CCC(C)C)C(=O)c2ccc([N+](=O)[O-])o2)c(=O)[nH]c1=O was run?
**A.** 0.229% (inactive)

**Q.** How did the max response turn out when Cc1ccc(N2C(=O)[C@@H]3[C@H](C2=O)[C@H]2C=C(C(=O)c4ccccc4)C=CN2[C@@H]3C(=O)c2ccc(Cl)cc2)cc1 was run?
**A.** -5.61% (inactive)

**Q.** For Cc1ccc(C(=O)CCC(=O)OCC(=O)Nc2ccccc2SCC#N)cc1, which max response is on record?
**A.** -8.08% (inactive)

**Q.** COc1ccc(NC(=O)c2sc3nc(-c4ccc(OC)cc4)cc(C(F)(F)F)c3c2N)cc1 was tested. Which Potency did it give?
**A.** 1.3 µM (active)

**Q.** Which max response does the source give for CCN(c1ccc(NC(=O)CCc2nc3sc4c(c3c(=O)[nH]2)CCCC4)cc1)C(C)C here?
**A.** -16.9% (inactive)

**Q.** With CCCN1C(=O)S/C(=C/c2ccc(N3CCOCC3)o2)C1=O as the molecule, how does the Potency read?
**A.** 2.8 µM (active)

**Q.** With O=C(Cn1c(=O)n(Cc2ccco2)c(=O)c2sc3ccccc3c21)Nc1ccccc1C(F)(F)F as the molecule, how does the Potency read?
**A.** 14.6 µM (active)

**Q.** For N#Cc1c(C(F)(F)F)cc(-c2cccs2)nc1SCC(=O)Nc1cccc(Cl)c1, which max response is on record?
**A.** -7.91% (inactive)

**Q.** For CC(C)N1CCc2c(sc(NC(=O)c3cc4cc([N+](=O)[O-])ccc4s3)c2C(N)=O)C1, which Potency is on record?
**A.** 20.6 µM (active)

**Q.** COc1ccc(NC(=O)C2Cc3c(-c4ccc(NC(C)=O)cc4)ccnc3O2)cn1 (stereo not given) was tested. Which max response did it give?
**A.** -27.7% (inactive)

**Q.** With O=C1c2ccccc2C(=O)c2cc(N3CCCCC3)ccc21 as the molecule, how does the Potency read?
**A.** 8.86 µM (active)

**Q.** CC(=O)/C(=C\N(C)C)Sc1ccc(Cl)cc1 was tested. Which max response did it give?
**A.** 1.31% (inactive)

**Q.** How did the Potency turn out when Cc1cc(/C=C2\SC(=S)N(Cc3ccco3)C2=O)c(C)n1-c1ccccc1 was run?
**A.** 18.4 µM (active)

**Q.** How did the max response turn out when CCOc1ccc(Br)cc1C(=O)Nc1ccc(C(=O)NCC(C)C)cc1 was run?
**A.** -8.08% (inactive)

**Q.** Which Potency does the source give for CCN(CCCN(C)C)c1ccc(/C=C/c2ccnc3ccccc23)cc1 here?
**A.** 18.4 µM (active)

**Q.** COc1ccc(N/C=C/C(=O)c2sc(-c3ccccc3)nc2C)cc1 was tested. Which max response did it give?
**A.** -17.8% (inactive)

**Q.** For COc1ccccc1CCC(=O)Nc1ccc2c(c1)c(=O)n(C)n2Cc1ccc(F)cc1, which max response is on record?
**A.** -22.3% (inactive)

**Q.** O=C(N/N=C/c1ccc([N+](=O)[O-])o1)c1cn2ccc3ccccc3c2n1 was tested. Which max response did it give?
**A.** -11.2% (inactive)

**Q.** For CCCCn1c(N)c(N(CC(C)C)C(=O)Cc2ccc(S(=O)(=O)N3CCOCC3)s2)c(=O)[nH]c1=O, which Potency is on record?
**A.** 23.1 µM (active)

**Q.** CC[N+](C)(C(=O)O)/C(=C\c1ccccc1)c1ccnc2ccccc12 (stereo not given) was tested. Which Potency did it give?
**A.** 20.6 µM (active)

**Q.** Which max response does the source give for Cc1ccc(CN(C(=O)c2ccccc2F)c2ccccn2)o1 here?
**A.** -5.38% (inactive)

**Q.** For Cc1c(NC(=O)c2csc3c2CCCC3)c(=O)n(-c2ccccc2)n1C, which max response is on record?
**A.** 0.352% (inactive)

**Q.** For O=C(c1ccccn1)C1CCCN(Cc2cn[nH]c2-c2cc3ccccc3o2)C1 (stereo not given), which max response is on record?
**A.** 1.54% (inactive)

**Q.** With CCOC(=O)/C=c1\s/c(=C\c2c(OC)ccc3ccccc23)c(=O)n1CC(=O)NCC1CCCO1 (stereo not given) as the molecule, how does the Potency read?
**A.** 14.6 µM (active)

**Q.** With Cc1ccc2nc(C)c(C(=O)NN=C3CCCCCC3)n2c1 as the molecule, how does the max response read?
**A.** -15.2% (inactive)

**Q.** CCOc1ccc(-c2cc(C(=O)N/N=C(\C)c3cccnc3)c3ccccc3n2)cc1 was tested. Which max response did it give?
**A.** -8.69% (inactive)

**Q.** Which Potency does the source give for Cc1cccc2cc3c(N)c(C(=O)N4CCc5ccccc54)sc3nc12 here?
**A.** 6.51 µM (active)

**Q.** Cc1noc(C)c1C(=O)OCC(=O)Nc1ccccc1SCC#N was tested. Which max response did it give?
**A.** -24.1% (inactive)

**Q.** Which max response does the source give for Cc1sc2ncnc(SCC(=O)NC(C)(C)C)c2c1C here?
**A.** 0.663% (inactive)

**Q.** How did the max response turn out when COc1ccc(Nc2nc(C)nc3sc4c(c23)CCC4)cc1O was run?
**A.** -29.4% (inactive)

**Q.** For CCC(C)Sc1cccc(-c2nc3cc(C)ccn3c2NC2CCCCC2)c1 (stereo not given), which max response is on record?
**A.** -1.04% (inactive)

**Q.** How did the Potency turn out when Cc1ccc(C)c2nc3sc(C(=O)N4CCOCC4)c(N)c3cc12 was run?
**A.** 12.5 µM (active)

**Q.** How did the max response turn out when O=S(=O)(Nc1cccc2ncccc12)c1cccs1 was run?
**A.** -3.96% (inactive)

**Q.** Which Potency does the source give for N#C/C(=C\c1ccc(N2CCOCC2)o1)C(=O)NC1CCCCC1 here?
**A.** 15.8 µM (active)

**Q.** Which Potency does the source give for OCC[n+]1ccc(/C=C/c2c[nH]c3ccccc23)cc1 here?
**A.** 8.2 µM (active)
